Sampled rows, rich in hits. Any-hit rate of the full collection: about 7.5%.
RORgamma inh – ROR gamma (mouse) transcription inhibition | Drosophila S2 Gal4-RORgamma UAS-luciferase reporter, 20 h | AID 2551 | P51450 | 310,000 tested, 5.4% active | Potency, µM (titrated, usually from 53.6 µM), actives largely listed as inhibitors; note: nearly all actives have a fitted effect of over 60% in size
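Luciferase reporter read in Schneider cells carrying Gal4-RORγ (mouse) and UAS-Photinus luciferase; cells given compound 1 h before 700 uM copper sulfate induction, then incubated 20 h at ambient temperature.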
B2AR arrestin – agonists driving beta-arrestin recruitment to human beta2-adrenergic receptor | P07550 | beta-arrestin recruitment to beta2AR, cell-based reporter | Potency, µM (highest dose often 46.1 µM), most hits filed as activators | 330,000 tested, 0.02% active; note: nearly all actives have a fitted effect of over 65% in size
VP16 counter – counter-screen for ROR gamma inhibitors: Gal4-VP16 reporter | Drosophila S2 Gal4-VP16 UAS-luciferase, luminescence, 20 h | Potency, µM (doses to about 53.6 µM), usual class: inhibitors | 310,000 tested, 3.5% active | AID 2546;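 note: Gal4-VP16 expression switched on by copper sulfate through the metallothionein promoter; nearly all actives have a fitted effect of over 50% in size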
ELG1 DNA repair – blocks ELG1-dependent DNA repair in HEK293T cells; HEK293T ELG1-luciferase reporter, luminescence, 16 h; DNA damage induced by 5-fluorouridine; 330,000 tested, 2.3% active; Potency, µM (doses to about 46.1 µM), hits mostly inhibitors; note: nearly all actives have a fitted effect of over 55% in size
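Luminescence from the luciferase reporter, measured 30 min after ONE-Glo reagent at room temperature, was the read-out. Beforehand, 2,000 cells per well were exposed for 16 hr at 37 °C to 5-fluorouridine together with compound or vehicle.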
TSHR antag – blocks TSH signaling through the human TSH receptor; 330,000 tested, 0.2% active; activity change, negative = inhibition, % at 11.5 µM; AID 504810; TSHR-expressing cells, TSH-stimulated cAMP HTRF, 2 h; active compounds read low;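 active = activity change below a set negative limit, meaning inhibition stronger than a set level, cut at about -70% in these data; inconclusive = activity change between two set negative limits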
Target sequence (P16473 whole entry, looked up): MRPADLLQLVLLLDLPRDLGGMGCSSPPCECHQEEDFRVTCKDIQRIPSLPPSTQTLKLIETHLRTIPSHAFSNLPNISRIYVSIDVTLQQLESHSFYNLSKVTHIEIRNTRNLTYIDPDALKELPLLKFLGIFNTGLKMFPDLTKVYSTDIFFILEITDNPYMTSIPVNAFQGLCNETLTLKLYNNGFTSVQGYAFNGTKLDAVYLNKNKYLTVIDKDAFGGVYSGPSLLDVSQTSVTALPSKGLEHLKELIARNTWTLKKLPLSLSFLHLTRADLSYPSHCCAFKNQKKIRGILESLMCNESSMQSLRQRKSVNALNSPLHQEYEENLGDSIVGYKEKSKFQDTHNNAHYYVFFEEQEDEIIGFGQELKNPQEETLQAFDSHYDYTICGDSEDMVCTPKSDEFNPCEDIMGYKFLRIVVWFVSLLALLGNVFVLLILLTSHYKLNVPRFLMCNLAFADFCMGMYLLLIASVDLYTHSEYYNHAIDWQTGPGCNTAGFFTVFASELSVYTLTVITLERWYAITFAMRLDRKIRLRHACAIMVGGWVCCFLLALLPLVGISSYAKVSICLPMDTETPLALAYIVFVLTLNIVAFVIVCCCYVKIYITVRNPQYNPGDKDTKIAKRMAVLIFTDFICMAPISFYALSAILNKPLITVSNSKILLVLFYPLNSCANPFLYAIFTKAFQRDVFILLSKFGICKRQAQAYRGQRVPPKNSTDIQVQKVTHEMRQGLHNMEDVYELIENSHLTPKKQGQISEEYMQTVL
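TSHR-expressing cells, 200/well, pre-treated with compound, then stimulated with EC80 TSH (4nM final) for 2 hours at 37 deg C. cAMP measured by competitive HTRF: anti-cAMP cryptate antibody in lysis buffer plus cAMP-d2, read after 30 minutes at room temperature.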
ELG1 FLuc counter – luciferase inhibition in cell-free luciferin readout for ELG1 hits. AID 624247. 350 tested, 3% active. Potency, µM (highest dose often 46.1 µM), hits mostly inhibitors. cell-free firefly luciferase luminescence counter-screen, ViewLux. shares compounds with ELG1 DNA repair
ELG1-Luc inh – inhibits ELG1-dependent DNA repair in HEK293T cells, confirmed. Potency, µM (titrated, usually from 46.1 µM), usual class: inhibitors. HEK293T ELG1-luciferase levels, luminescence; cells co-treated with 5-fluorouridine. AID 624248. 670 tested, 68% active. shares compounds with ELG1 DNA repair; note: nearly all actives have a fitted effect of over 55% in size
ELG1-Luc MMS – inhibits ELG1-dependent repair under MMS stimulation in HEK293T cells | 670 tested, 53% active | shares compounds with ELG1 DNA repair | Potency, µM (doses to about 46.1 µM), hits mostly inhibitors | AID 624249 | HEK293T luciferase-tagged ELG1 level, MMS stimulated; note: nearly all actives have a fitted effect of over 60% in size
ELG1 5FU viab – confirmation of ELG1 repair inhibitors: viability with 5FU; Potency, µM (highest dose often 46.1 µM), usual class: cytotoxic; 670 tested, under 10 active; AID 624250; cell viability with 5-FU, ELG1-dependent repair; shares compounds with ELG1 DNA repair;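 note: ELG1-luc HEK293T cells cotreated with 5-fluorouridine at 10 µM final; viability measured 16 h after compound addition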
ELG1 MMS viab – confirmation of ELG1 repair inhibitors: viability with MMS; shares compounds with ELG1 DNA repair; Potency, µM (series often up to 46.1 µM), most hits filed as cytotoxic; Cell viability with MMS, ELG1-dependent DNA repair; 670 tested, 33% active;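 note: ELG1-luc HEK293T cells co-treated with 10 µM MMS; viability read 16 h after compound addition; nearly all actives have a fitted effect of over 60% in size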
Cell viab unstim – counter-screen for ELG1 repair inhibitors: unstimulated cell viability | 900 tested, 8% active | shares compounds with ELG1 DNA repair | AID 624252 | Potency, µM (top dose mostly 45.9 µM), hits mostly cytotoxic | cell viability counter-screen, unstimulated, luminescence;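 note: compound exposure lasted 16 hours before reading; nearly all actives have a fitted effect of over 55% in size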
FLuc biochem – firefly luciferase inhibition counter-screen; Potency, µM (titrated, usually from 57.5 µM), usual class: inhibitors; purified firefly luciferase, luminescence counter-screen; shares compounds with ELG1 DNA repair; 350 tested, 10% active
Each line names hits and unclear results; the compound was inactive in the other large screens (follow-up assays come after a bar, where shown). Unless noted, calls come from the whole dose curve; as a rule, active = well fitted curve in the direction sought with a large enough effect; inconclusive = small, poorly fitted or top-dose-only effect, or another doubt; inactive = no such curve, though single readings can be large; an effect the other way counts as inactive or inconclusive.

Cc1ccc(NC(=S)c2ccncc2)cc1	none
CC(=O)Nc1ccc(/C=C/c2sc3ccccc3[n+]2CCCCI)cc1	none (no result: RORgamma inh, B2AR arrestin, VP16 counter, ELG1 DNA repair, TSHR antag) | Cell viab unstim inactive
O=C1c2cc(F)ccc2-n2c1nc1ccccc1c2=O	ELG1 DNA repair 0.18µM | ELG1 FLuc counter inactive | ELG1-Luc inh 20µM | ELG1-Luc MMS 1.1µM | ELG1 5FU viab inactive | ELG1 MMS viab 1.8µM | Cell viab unstim inconclusive | FLuc biochem inactive
O=C(O)CCc1ncc(C(F)(F)F)cc1Cl	none
Fc1ccc(COc2ccc(Br)cc2CNCc2ccncc2)cc1	ELG1 DNA repair inconclusive | ELG1-Luc inh 28.1µM | ELG1-Luc MMS inconclusive | ELG1 5FU viab inactive | ELG1 MMS viab inconclusive | Cell viab unstim inconclusive
CCCCCCN(C(=O)CCCCCN1C(=O)NC(c2ccccc2-c2ccccc2)C(C(=O)OCc2ccccc2)=C1C)C(C(=O)NCCCC)c1ccc(OCC(=O)OC)c(C(=O)OC)c1 (stereo not given)	none (no result: B2AR arrestin, ELG1 DNA repair, TSHR antag)
Cc1noc(C)c1NC(=O)Nc1cccc2c1O[C@@H](CN(C)C(=O)Nc1ccc3c(c1)OCO3)[C@@H](C)CN([C@H](C)CO)C2=O	none (no result: RORgamma inh, VP16 counter)
CN1CCc2c(sc(N)c2C(=O)c2ccc(Cl)cc2)C1	VP16 counter inconclusive
CC(=O)NCC(=O)OCC(=O)c1ccc(C)c(C)c1	none
O=C1NC[C@H](c2ccccc2)OC(=O)[C@H](Cc2ccc(F)cc2)C/C=C\C[C@H]1CC(=O)N(CCO)Cc1ccccc1	ELG1 DNA repair 1.3µM (no result: RORgamma inh, VP16 counter) | ELG1-Luc inh 5.6µM | ELG1-Luc MMS 2.8µM | ELG1 5FU viab inconclusive | ELG1 MMS viab inconclusive | Cell viab unstim inconclusive
CCCCn1c(N)c(-c2nc3ccccc3o2)c2c([N+](=O)[O-])nn(CC)c(=O)c21	ELG1 DNA repair 2.06µM | ELG1-Luc inh 0.996µM | ELG1-Luc MMS inactive | ELG1 5FU viab inconclusive | ELG1 MMS viab inactive | Cell viab unstim inactive
Cc1ccccc1-c1nnc(-c2ccccc2)o1	ELG1 DNA repair inconclusive
COc1ccc(Cl)cc1-c1ccc(C(=O)O)o1	none (no result: B2AR arrestin, ELG1 DNA repair, TSHR antag)
COc1ccc(C(=O)N/C(=C\c2cccs2)c2nc3ccccc3[nH]2)cc1OC	ELG1 DNA repair 2.3µM | ELG1-Luc inh 7.9µM | ELG1-Luc MMS inactive | ELG1 5FU viab inconclusive | ELG1 MMS viab inactive | Cell viab unstim inconclusive
Cc1ccc2c(c1)nnn2C1CCN(S(=O)(=O)c2ccc(C(=O)NC3CCCC3)cc2)CC1	ELG1 DNA repair 4.5µM | ELG1-Luc inh 3.1µM | ELG1-Luc MMS inconclusive | ELG1 5FU viab inconclusive | ELG1 MMS viab inconclusive | Cell viab unstim inconclusive
Cc1cnc(CNc2ncnc3ccc(-c4ccc(N(C)C)cc4)cc23)cn1	none (no result: B2AR arrestin, ELG1 DNA repair, TSHR antag)
CCOC(=O)c1ccc(N2C(=O)C(CC(N)=O)N(NC(=O)c3cccc(F)c3)C2=S)cc1 (stereo not given)	none
O=C(O)CCCC(=O)Nc1cccc([N+](=O)[O-])c1	none

Screening data from PubChem BioAssay.
